Measured values reported in PubChem BioAssay AID1159580 (chemical genetic matrix, 2015).
In all, about 5,500 compounds went through this assay and about 2,000 (36%) were called active. Inconclusive results (about 18%) are left out. Cut-off read from the data, not from the text of the source: active = normalized growth mostly below about 0.91 (no sharp cut-off); inconclusive = no clear call, values can overlap the other calls; inactive = mostly above about 0.92. This is one part of the list.

Assay: chemical genetic growth profiling, strain panel (AID 1159580);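 note: tested at 20 µM; growth read once vehicle control cultures reached saturation at 30 °C; 1 = growth at the plate median or of vehicle wells; lower values mean less growth of the strain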
Details: growth OD

Measured: normalized growth

CN(C)C1C(=O)C(C(N)=O)=C(O)C2(O)C(=O)C3=C(O)c4c(O)ccc(Cl)c4C(C)(O)C3CC12 (stereo unspecified)
inactive: S. cerevisiae deletion strains, locus YAL013W, strain DEP1, active compounds read low 1 | S. cerevisiae deletion strains, locus YBR021W, strain FUR4, active compounds read low 0.979 | S. cerevisiae deletion strains, locus YBR229C, strain ROT2, active compounds read low 0.991 | S. cerevisiae deletion strains, locus YCL029C, strain bik1, active compounds read low 0.975 | S. cerevisiae deletion strains, locus YDL035C, strain GPR1, active compounds read low 1.01 | S. cerevisiae deletion strains, locus YDL074C, strain BRE1, active compounds read low 1.06 | S. cerevisiae deletion strains, locus YDL101C, strain DUN1, active compounds read low 0.995 | S. cerevisiae deletion strains, locus YDL134C, strain PPH21, active compounds read low 0.992 | S. cerevisiae deletion strains, locus YDL185W, strain tfp1, active compounds read low 0.993 | S. cerevisiae deletion strains, locus YDL192W, strain arf1, active compounds read low 0.99 | S. cerevisiae deletion strains, locus YDR101C, strain arx1, active compounds read low 0.997 | S. cerevisiae deletion strains, locus YDR150W, strain NUM1, active compounds read low 0.992 | S. cerevisiae deletion strains, locus YDR162C, strain NBP2, active compounds read low 1.01 | S. cerevisiae deletion strains, locus YDR318W, strain mcm21, active compounds read low 0.99 | S. cerevisiae deletion strains, locus YDR388W, active compounds read low 0.991 | S. cerevisiae deletion strains, locus YDR502C, strain sam2, active compounds read low 0.993 | S. cerevisiae deletion strains, locus YEL061C, strain CIN8, active compounds read low 0.999 | S. cerevisiae deletion strains, locus YER110C, active compounds read low 0.984 | S. cerevisiae deletion strains, locus YER155C, strain BEM2, active compounds read low 0.997 | S. cerevisiae deletion strains, locus YER167W, strain BCK2, active compounds read low 0.988 | S. cerevisiae deletion strains, locus YGL078C, strain dbp3, active compounds read low 0.99 | S. cerevisiae deletion strains, locus YGL086W, strain mad1, active compounds read low 0.982 | S. cerevisiae deletion strains, locus YGL248W, strain PDE1, active compounds read low 0.985 | S. cerevisiae deletion strains, locus YGR078C, strain PAC10, active compounds read low 1.02 | S. cerevisiae deletion strains, locus YGR135W, strain pre9, active compounds read low 1.01 | S. cerevisiae deletion strains, locus YGR229C, strain SMI1, active compounds read low 1.04 | S. cerevisiae deletion strains, locus YGR252W, strain gcn5, active compounds read low 0.948 | S. cerevisiae deletion strains, locus YHR030C, strain SLT2, active compounds read low 0.99 | S. cerevisiae deletion strains, locus YHR079C, strain IRE1 (second series), active compounds read low 0.979 | S. cerevisiae deletion strains, locus YHR094C, strain hxt1, active compounds read low 0.991 | S. cerevisiae deletion strains, locus YHR129C, strain ARP1, active compounds read low 0.994 | S. cerevisiae deletion strains, locus YHR200W, strain rpn10, active compounds read low 0.98 | S. cerevisiae deletion strains, locus YIL066C, strain RNR3, active compounds read low 0.993 | S. cerevisiae deletion strains, locus YIL073C, strain SPO22, active compounds read low 0.96 | S. cerevisiae deletion strains, locus YIL125W, strain kgd1, active compounds read low 1 | S. cerevisiae deletion strains, locus YIR030C, strain dcg1, active compounds read low 0.986 | S. cerevisiae deletion strains, locus YJL095W, strain BCK1, active compounds read low 1.03 | S. cerevisiae deletion strains, locus YJL134W, strain LCB3, active compounds read low 0.991 | S. cerevisiae deletion strains, locus YJL168C, strain set2, active compounds read low 0.991 | S. cerevisiae deletion strains, locus YJL187C, strain SWE1 (second series), active compounds read low 0.996 | S. cerevisiae deletion strains, locus YJR043C, strain POL32, active compounds read low 0.984 | S. cerevisiae deletion strains, locus YJR075W, strain HOC1, active compounds read low 1.01 | S. cerevisiae deletion strains, locus YKL009W, strain mrt4, active compounds read low 0.964 | S. cerevisiae deletion strains, locus YKL068W, active compounds read low 0.996 | S. cerevisiae deletion strains, locus YKL085W, strain MDH1 (second series), active compounds read low 0.984 | S. cerevisiae deletion strains, locus YKL085W, strain MDH1, active compounds read low 0.984 | S. cerevisiae deletion strains, locus YKL190W, strain CNB1, active compounds read low 1 | S. cerevisiae deletion strains, locus YKR001C, strain vps1, active compounds read low 0.985 | S. cerevisiae deletion strains, locus YLR039C, strain RIC1, active compounds read low 0.964 | S. cerevisiae deletion strains, locus YLR058C, strain SHM2, active compounds read low 0.991 | S. cerevisiae deletion strains, locus YLR102C, strain apc9, active compounds read low 0.985 | S. cerevisiae deletion strains, locus YLR262C, strain YPT6, active compounds read low 0.985 | S. cerevisiae deletion strains, locus YLR268W, strain sec22, active compounds read low 0.999 | S. cerevisiae deletion strains, locus YLR330W, strain CHS5, active compounds read low 0.991 | S. cerevisiae deletion strains, locus YLR342W, strain FKS1 (second series), active compounds read low 0.932 | S. cerevisiae deletion strains, locus YLR371W, strain rom2, active compounds read low 0.979 | S. cerevisiae deletion strains, locus YLR418C, strain cdc73, active compounds read low 1.02 | S. cerevisiae deletion strains, locus YML016C, strain PPZ1, active compounds read low 0.986 | S. cerevisiae deletion strains, locus YML032C, strain rad52, active compounds read low 0.98 | S. cerevisiae deletion strains, locus YML124C, strain tub3, active compounds read low 0.989 | S. cerevisiae deletion strains, locus YMR078C, strain ctf18, active compounds read low 0.983 | S. cerevisiae deletion strains, locus YMR223W, strain ubp8, active compounds read low 0.97 | S. cerevisiae deletion strains, locus YMR263W, strain SAP30, active compounds read low 1.02 | S. cerevisiae deletion strains, locus YMR307W, strain GAS1, active compounds read low 0.937 | S. cerevisiae deletion strains, locus YNL067W, strain RPL9B, active compounds read low 1.03 | S. cerevisiae deletion strains, locus YNL128W, strain TEP1, active compounds read low 1.02 | S. cerevisiae deletion strains, locus YNL153C, strain GIM3, active compounds read low 1.01 | S. cerevisiae deletion strains, locus YNL233W, strain BNI4, active compounds read low 0.999 | S. cerevisiae deletion strains, locus YNL250W, strain rad50, active compounds read low 1 | S. cerevisiae deletion strains, locus YNL271C, strain bni1, active compounds read low 0.998 | S. cerevisiae deletion strains, locus YNL298W, strain CLA4, active compounds read low 0.994 | S. cerevisiae deletion strains, locus YNL307C, strain MCK1, active compounds read low 0.976 | S. cerevisiae deletion strains, locus YNL322C, strain KRE1, active compounds read low 1 | S. cerevisiae deletion strains, locus YNR052C, strain pop2, active compounds read low 0.974 | S. cerevisiae deletion strains, locus YOL006C, strain TOP1, active compounds read low 1.09 | S. cerevisiae deletion strains, locus YOL012C, strain htz1 0.811 | S. cerevisiae deletion strains, locus YOL147C, strain pex11, active compounds read low 0.992 | S. cerevisiae deletion strains, locus YOR061W, strain CKA2, active compounds read low 0.997 | S. cerevisiae deletion strains, locus YOR069W, strain VPS5, active compounds read low 0.993 | S. cerevisiae deletion strains, locus YOR136W, strain idh2, active compounds read low 0.992 | S. cerevisiae deletion strains, locus YOR144C, strain elg1, active compounds read low 0.985 | S. cerevisiae deletion strains, locus YOR184W, strain ser1, active compounds read low 0.973 | S. cerevisiae deletion strains, locus YOR316C, strain cot1, active compounds read low 0.971 | S. cerevisiae deletion strains, locus YPL055C, strain LGE1, active compounds read low 1.04 | S. cerevisiae deletion strains, locus YPL241C, strain CIN2, active compounds read low 0.997 | S. cerevisiae deletion strains, locus YPR119W, strain clb2, active compounds read low 0.998 | S. cerevisiae deletion strains, locus YPR141C, strain kar3, active compounds read low 1 | S. cerevisiae deletion strains, locus YPR163C, strain tif3, active compounds read low 0.991 | S. cerevisiae deletion strains, locus YPR167C, strain met16, active compounds read low 0.992 | S. cerevisiae deletion strains, strain wtn01, active compounds read low 0.988 | S. cerevisiae strains, strain wild type, active compounds read low 1
